Reference: the supplement of paper PMC9254222
Over roughly 1,100 compounds, “Renilla luciferase signal (cell health) relative to plate median” has its median near 0.97; the highest 2% begin near 1.6. Many of the other results were omitted from the sample, so the highest values are more common in it than they were.

Test system: HEK293T (UBE3A T485A transfected, BAR Wnt reporter)
Test: Renilla luciferase signal (cell health) relative to plate median (fold (linear ratio)); higher = higher Renilla signal
Conditions: 24 h
Outline: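 Each value averages four biological replicates in HEK293T cells grown at 4500 cells/well in DMEM with 10% FBS at 37°C and 5% CO2. The cells were transfected with a BAR firefly luciferase Wnt reporter, TK-Renilla and an expression plasmid, then four hours later robotically treated with the chemicals at 0.01–100 uM for 24 h. Dual-Glo luciferase signals were median-centred per plate, with the firefly/Renilla ratio reported as Wnt activity and raw Renilla as cell health.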

Row | Compound | Renilla luciferase signal (concentration: 0.01 uM) | Renilla luciferase signal (concentration: 0.1 uM) | Renilla luciferase signal (concentration: 1 uM) | Renilla luciferase signal (concentration: 10 uM) | Renilla luciferase signal (concentration: 100 uM)
1 | CCOC(=O)C(C)Oc1ccc(Oc2nc3ccc(Cl)cc3o2)cc1 (stereo not drawn) [Fenoxaprop-ethyl] | 0.9 | 0.851 | 1.02 | 1.13 | 1.78
2 | CCOCCO [2-Ethoxyethanol] |  | 1.23 | 1.26 | 1.38 | 1.66
3 | CCCCOC(=O)c1ccccc1 [Butyl benzoate] |  | 0.872 | 0.958 | 1.1 | 1.1
4 | CCCCOC(=O)C(C)Oc1ccc(Oc2ccc(C(F)(F)F)cn2)cc1 (stereo not drawn) [Fluazifop-butyl] | 1.02 | 0.837 | 1.04 | 0.984 | 1.81
5 | C=CCCCCCCCCC(=O)O [10-Undecenoic acid] |  | 0.947 | 0.883 | 0.917 | 1.16
6 | CCN(Cc1c(F)cccc1Cl)c1c([N+](=O)[O-])cc(C(F)(F)F)cc1[N+](=O)[O-] [Flumetralin] | 1.1 | 0.795 | 0.84 | 1 | 0.766
7 | Nc1ncn([C@@H]2O[C@H](CO)[C@@H](O)[C@H]2O)c(=O)n1 [5-azacytidine] | 0.936 | 0.572 | 0.391 | 0.138 | 0.596
8 | CC(C)(O)c1ccc(CNC(=O)c2cccnc2Oc2ccc3nonc3c2)cc1 |  | 0.961 | 0.975 | 0.999 | 0.124
9 | CCCCCCC(C)OC(=O)COc1nc(F)c(Cl)c(N)c1Cl (stereo not drawn) [Fluroxypyr-meptyl] | 1.04 | 1.3 | 1.15 | 1.2 | 2.31
10 | c1ccc(Nc2ccccc2)cc1 [Diphenylamine] | 1.09 | 1.05 | 1.06 | 1.09 | 1.82
11 | CC[C@H]1CC[C@H](NCc2cc3c(cc2OC)[C@H]2C[C@H]2C(=O)N3C)[C@H](c2ccccc2)N1 |  | 0.925 | 0.69 | 0.042 | 0.0275
12 | CC(C)CC(C)(O)C#CC(C)(O)CC(C)C (stereo not drawn) [2,4,7,9-Tetramethyl-5-decyne-4,7-diol] |  | 0.987 | 0.919 | 0.966 | 0.295
13 | CCCCOC(=O)[C@@H](C)Oc1ccc(Oc2ccc(C(F)(F)F)cn2)cc1 [Fluazifop-P-butyl] | 1.25 | 1.18 | 1.05 | 1.22 | 0.693
14 | c1ccc2cc3ccccc3cc2c1 [Anthracene] |  | 1.34 | 1.26 | 0.952 | 0.992
15 | CCCCCCCCCCCCCCO [1-Tetradecanol] |  | 0.93 | 0.831 | 0.94 | 0.92
16 | CO[C@@H]1COCC[C@@H]1[NH2+][C@@H]1CC[C@@](C(=O)N2CCc3ncc(C(F)(F)F)cc3C2)(C(C)C)C1.O=C([O-])CCC(=O)O |  | 0.901 | 1.1 | 0.9 | 1.08
17 | Cc1ccc(C)c(O)c1 [2,5-Dimethylphenol] |  | 1.01 | 0.973 | 1.14 | 1.28
18 | CC(=O)S[C@H](C(=O)N[C@H]1Cc2ccccc2[C@H]2CCC[C@@H](C(=O)O)N2C1=O)C(C)C [Ilepatril] |  | 0.879 | 0.836 | 0.857 | 1.53
19 | CCOc1ccc2c(c1)C(C)=CC(C)(C)N2 [Ethoxyquin] |  | 1 | 1.01 | 0.86 | 0.0339
20 | Nc1cccc(N)c1 [1,3-Benzenediamine] |  | 1.19 | 1.05 | 1.19 | 1.74

Row | Compound | Renilla luciferase signal (concentration: 0.01 uM) | Renilla luciferase signal (concentration: 0.1 uM) | Renilla luciferase signal (concentration: 1 uM) | Renilla luciferase signal (concentration: 10 uM) | Renilla luciferase signal (concentration: 100 uM)
21 | CCCCCCc1ccc(O)cc1O [4-Hexylresorcinol] |  | 0.881 | 1.04 | 0.888 | 0.0332
22 | CC[C@H]1OC(=O)[C@H](C)[C@@H](O[C@H]2C[C@@](C)(OC)[C@@H](O)[C@H](C)O2)[C@H](C)[C@@H](O[C@@H]2O[C@H](C)C[C@H](N(C)C)[C@H]2O)[C@](C)(O)C[C@@H](C)C(=O)[C@H](C)[C@@H](O)[C@]1(C)O [Erythromycin] |  | 0.894 | 1.14 | 2.38 | 5.97
23 | Cc1ccc(C)c(O)c1C [2,3,6-Trimethylphenol] |  | 0.934 | 0.808 | 0.965 | 1.14
24 | O=C1CN(N=Cc2ccc([N+](=O)[O-])o2)C(=O)N1 [Nitrofurantoin] |  | 0.891 | 1.01 | 1.69 | 0.345
25 | Cc1ncc(CO)c(CO)c1O [Pyridoxine] |  | 0.951 | 0.873 | 1 | 1.14
26 | C[C@]12CC[C@@H]3c4ccc(O)cc4C[C@@H](CCCCCCCCCS(=O)CCCC(F)(F)C(F)(F)F)[C@H]3[C@@H]1CC[C@@H]2O (stereo partly drawn) [Fulvestrant] |  | 1.07 | 1.04 | 1.09 | 0.48
27 | OC12N=C(c3ccccc3)SC1Cc1cc(Cl)ccc12 (stereo not drawn) |  | 1.14 | 1.13 | 1.03 | 0.714
28 | CNC(CC(=O)O)C(=O)O (stereo not drawn) | 1.02 | 1.14 | 0.949 | 1.02 | 1.9
29 | Cn1c(=O)c2c(ncn2C)n(C)c1=O [Caffeine] | 1.18 | 0.946 | 0.966 | 0.989 | 1.67
30 | O=[N+]([O-])c1ccc(O)cc1 [4-Nitrophenol] |  | 0.863 | 0.956 | 0.876 | 0.736
31 | O=c1ccc2ccccc2o1 [Coumarin] |  | 1.21 | 1.07 | 1.11 | 1.15
32 | O=c1c(-c2ccc(O)cc2)coc2cc(O)cc(O)c12 [Genistein] | 0.617 | 0.604 | 0.77 | 0.58 | 1.01
33 | C=CCc1cc(S(=O)(=O)c2ccc(O)c(CC=C)c2)ccc1O [4,4'-Sulfonylbis[2-(prop-2-en-1-yl)phenol]] |  | 1 | 1.11 | 1.34 | 0.0284
34 | CC(=O)CC(c1ccccc1)c1c(O)c2ccccc2oc1=O (stereo not drawn) [Warfarin] |  | 1.16 | 0.923 | 0.762 | 1.24
35 | OCCC(F)(F)C(F)(F)C(F)(F)C(F)(F)C(F)(F)C(F)(F)C(F)(F)C(F)(F)F [1,1,2,2-Tetrahydroperfluoro-1-decanol] |  | 0.4 | 0.824 | 0.813 | 1.27
36 | CCNc1nc(N)nc(Cl)n1 [Deisopropylatrazine] | 0.898 | 0.991 | 0.951 | 0.879 | 0.243
37 | COc1c(Cl)ccc(Cl)c1C(=O)O [Dicamba] | 1.07 | 1.05 | 1.14 | 1.04 | 1.52
38 | Cc1cccc(Nc2cc(Cl)nc(SCC(=O)O)n2)c1C [Pirinixic acid] |  | 0.799 | 0.871 | 0.861 | 1.71
39 | C#CCOC(=O)[C@@H](C)Oc1ccc(Oc2ncc(Cl)cc2F)cc1 [Clodinafop-propargyl] | 0.926 | 1.11 | 1.04 | 1.01 | 0.269
40 | CC(C)(C)c1cc(O)ccc1O [tert-Butylhydroquinone] |  | 0.651 | 0.859 | 0.989 | 0.227
